The values below come from the supplement of paper PMC6555819.

One assay has as its system PPARg:RXRa IVT, anti-PPARg (NR concentration 270 nM, RXRa partner concentration 90 nM). In words: PBM binding z-score (relative to random genomic background probes); higher = stronger binding; sequences stand for … in GC…GCGATTGACAGCGTAGAATGAAGG
Put shortly: (§1)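 Binding buffer was PBS pH 7.4 with 2% milk, 0.02% Triton X-100, 1 mM DTT, 0.2 mg/mL BSA and 0.4 mg/ml salmon testes DNA. In it, ligand-free nuclear receptor dimers were incubated 1 h on custom Agilent 4×180K protein-binding microarrays carrying double-stranded probes. Antibodies against each partner (one per run) detected binding, and z-scores were calculated against random background probes after regression normalization of scanned fluorescence.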
AGAACGAGGGCACGCTGAGTTCATAGCAGAGTAG: the PBM binding z-score was 3.89.

Regarding GATACAGGGTCAGCTAGAGGACAGAGTATGGAAA, the PBM binding z-score stood at 2.33.

AGTCAAAGTTCATCTAGGTAACGTAGGATATGCT: the PBM binding z-score is 3.96.

For GGAACGAGGACAAGTTGATAGCAGAGTTTGATGG, the PBM binding z-score came to 0.446.

Turning to GCTGCTAGGTCTGGTTGGTCAGCTAACGGGTACG, the PBM binding z-score is -0.444.

As for AGAATGAGGTAATACGTAGATCAGGGAAGAAAGT, the PBM binding z-score is 0.83.

As to AGAACGAGGGCACGCTGAGTTGATGGCAGAGTAG, the PBM binding z-score is 3.81.

TCACGGAGGACACGAAAGGTCAGAGCTCGACATC came in with a PBM binding z-score of 1.63.

TCTTGTAGATAAGCAGGTTAAGAAAGCTGGCCAA displayed a PBM binding z-score of 0.184.

With CCTAGTTGGTCAGGAGGTTACACACCGGATATGA, the PBM binding z-score was determined as 1.65.

TCTGCTAGGTCAGTTGGTCAGCCAACGAGCTGCC registered a PBM binding z-score of 2.92.

In turn, CATCCAAGGTCAGAGAGGTCAGTGAATGCCGAGT registered a PBM binding z-score of 3.85.

As for TCAAGCAGGCCAGAGGGTCACTCAAGAGGTACGG, the PBM binding z-score turned out to be 0.884.

As to AATACAGGGTCACTAGGCGAGAGTAGGTACGAAT, the PBM binding z-score turned out to be 5.14.

Sequence CCTACTTGGTCAGGAGGTCACACACCGGATATGA gave a PBM binding z-score of 3.56.

As to GGAACGAGGGCAAAGATGATAGCATCTGTCGACG, the PBM binding z-score came to 3.02.

CCTACAGGGCCACGAAAGGTCATTGATTCAGTGA: the PBM binding z-score is 1.87.

For TTACCAAGGTGTAGGTCGTTGATCCCTCTGTAGA, the PBM binding z-score turned out to be 0.759.

CGAACTACGTCAGAACAGGACAGTGAAGGATGAT registered a PBM binding z-score of -0.508.

Take CCTACTGGGCCACGGAAGGTCATTGATTCAGTGA: the PBM binding z-score was found to be 5.51.

For CCTAGTTGGTCAAGAGGTCACACACCGGATATGA, the PBM binding z-score was found to be 4.43.

TCTTGTAGATTAACAGGAGGTTAAGAAAGATCGA gave a PBM binding z-score of 0.0101.

The sequence CGTCCAAGGTCAAAGGTCGGTGAAGAGATGACGG gave a PBM binding z-score of 5.09.

Sequence GCTGCTAGGTCAGATTGGTCAGCTAACGGGTACG gave a PBM binding z-score of 2.3.

TCTAGTAGATCAACAGGAGGTTAAGAAAGATCGA yielded a PBM binding z-score of 0.911.

ACTATTAGTTGACTTAGGCCAACCGATACGACGC registered a PBM binding z-score of 0.623.

With TATACAGGGTCATAGGCCAGAGTACGAATGTCGA, the PBM binding z-score was 4.47.

In turn, GCTCGGATGACAAGGTCAGAGCTTTGTCCGTAGA registered a PBM binding z-score of 0.0489.

With CGTCCAAGGTCAATGCTAGGTCGGTGAAAGCATT, the PBM binding z-score amounted to 3.65.

With TCTATTAGTTGACTAGGGCAACCGAAACAGCGGA, the PBM binding z-score was determined as 3.38.

The sequence TTGCCAAGGTGAAGGTCGTTGATCCCTCTGTAGA displayed a PBM binding z-score of 2.3.

TCTCGGAGGACACGATGGTCAGAGCTTTCCAGAG: the PBM binding z-score was -0.167.

The sequence TCTATTAGTTGATTAGGGCAACTGAAACAGCGGA came in with a PBM binding z-score of 1.45.

In turn, TCTTGTAGATGAAAGGTTAAGAAAGCCGAAGCCT gave a PBM binding z-score of 2.16.

With TCAGACATGTGAAGGTAACTCAGGTACGCAGTCG, the PBM binding z-score was -0.0574.

For ATATGTAGGTTAATGGTCATTCAGGTTGGTTCGC, the PBM binding z-score was determined as 7.31.

As to ACTATTAGTTGAGACAAGGGCAACCGATAGGTTG, the PBM binding z-score is 0.38.

GCTGCTAGGTCCACTGATGGTCAGCTAAAGCTCG showed a PBM binding z-score of -0.423.

Take TTACCAAGGTGAAGGTCCTTGATCCCTCTGTAGA: the PBM binding z-score was 2.67.

Sequence CAAACTAGGTCACGAAAGGTCAATGTCGAATGAC came in with a PBM binding z-score of 9.35.

Another assay has as its system PPARg DBDmut:RXRa IVT, anti-PPARg (DBD mutation: PPARg1 K132A/R137A, NR concentration 270 nM, RXRa partner concentration 90 nM). The description is as above. The gist of the method: as §1
In turn, AGAACGAGGGCACGCTGAGTTCATAGCAGAGTAG registered a PBM binding z-score of 0.826.

For the sequence GATACAGGGTCAGCTAGAGGACAGAGTATGGAAA, the PBM binding z-score is 0.573.

For the sequence AGTCAAAGTTCATCTAGGTAACGTAGGATATGCT, the PBM binding z-score is 1.76.

In turn, GGAACGAGGACAAGTTGATAGCAGAGTTTGATGG returned a PBM binding z-score of -0.104.

GCTGCTAGGTCTGGTTGGTCAGCTAACGGGTACG showed a PBM binding z-score of -1.29.

Sequence AGAATGAGGTAATACGTAGATCAGGGAAGAAAGT returned a PBM binding z-score of 1.02.

Consider AGAACGAGGGCACGCTGAGTTGATGGCAGAGTAG, for which the PBM binding z-score was determined as 0.605.

In turn, TCACGGAGGACACGAAAGGTCAGAGCTCGACATC yielded a PBM binding z-score of -0.581.

For the sequence TCTTGTAGATAAGCAGGTTAAGAAAGCTGGCCAA, the PBM binding z-score turned out to be 0.000724.

Turning to CCTAGTTGGTCAGGAGGTTACACACCGGATATGA, the PBM binding z-score came to 0.504.

Consider TCTGCTAGGTCAGTTGGTCAGCCAACGAGCTGCC, for which the PBM binding z-score turned out to be 2.07.

The sequence CATCCAAGGTCAGAGAGGTCAGTGAATGCCGAGT showed a PBM binding z-score of 0.635.

For the sequence TCAAGCAGGCCAGAGGGTCACTCAAGAGGTACGG, the PBM binding z-score was -1.19.

Sequence AATACAGGGTCACTAGGCGAGAGTAGGTACGAAT showed a PBM binding z-score of 1.72.

Regarding CCTACTTGGTCAGGAGGTCACACACCGGATATGA, the PBM binding z-score was 0.756.

For the sequence GGAACGAGGGCAAAGATGATAGCATCTGTCGACG, the PBM binding z-score is -0.58.

Take CCTACAGGGCCACGAAAGGTCATTGATTCAGTGA: the PBM binding z-score was -0.216.

TTACCAAGGTGTAGGTCGTTGATCCCTCTGTAGA displayed a PBM binding z-score of -0.595.

With CGAACTACGTCAGAACAGGACAGTGAAGGATGAT, the PBM binding z-score was found to be 0.627.

Turning to CCTACTGGGCCACGGAAGGTCATTGATTCAGTGA, the PBM binding z-score was -0.609.

Turning to CCTAGTTGGTCAAGAGGTCACACACCGGATATGA, the PBM binding z-score was determined as 0.763.

TCTTGTAGATTAACAGGAGGTTAAGAAAGATCGA: the PBM binding z-score is -0.776.

CGTCCAAGGTCAAAGGTCGGTGAAGAGATGACGG came in with a PBM binding z-score of 0.166.

The sequence GCTGCTAGGTCAGATTGGTCAGCTAACGGGTACG had a PBM binding z-score of -0.411.

Turning to TCTAGTAGATCAACAGGAGGTTAAGAAAGATCGA, the PBM binding z-score amounted to 0.0951.

On to ACTATTAGTTGACTTAGGCCAACCGATACGACGC, for which the PBM binding z-score was determined as 1.41.

With TATACAGGGTCATAGGCCAGAGTACGAATGTCGA, the PBM binding z-score was found to be 2.52.

In turn, GCTCGGATGACAAGGTCAGAGCTTTGTCCGTAGA displayed a PBM binding z-score of -1.27.

As for CGTCCAAGGTCAATGCTAGGTCGGTGAAAGCATT, the PBM binding z-score was -0.723.

Regarding TCTATTAGTTGACTAGGGCAACCGAAACAGCGGA, the PBM binding z-score was 0.37.

Sequence TTGCCAAGGTGAAGGTCGTTGATCCCTCTGTAGA registered a PBM binding z-score of -1.04.

As for TCTCGGAGGACACGATGGTCAGAGCTTTCCAGAG, the PBM binding z-score is -0.797.

In the case of TCTATTAGTTGATTAGGGCAACTGAAACAGCGGA, the PBM binding z-score is 1.14.

Consider TCTTGTAGATGAAAGGTTAAGAAAGCCGAAGCCT, for which the PBM binding z-score came out at 0.389.

For the sequence TCAGACATGTGAAGGTAACTCAGGTACGCAGTCG, the PBM binding z-score came out at 0.0996.

ATATGTAGGTTAATGGTCATTCAGGTTGGTTCGC registered a PBM binding z-score of 4.17.

ACTATTAGTTGAGACAAGGGCAACCGATAGGTTG: the PBM binding z-score is 0.684.

Sequence GCTGCTAGGTCCACTGATGGTCAGCTAAAGCTCG displayed a PBM binding z-score of -1.19.

Consider TTACCAAGGTGAAGGTCCTTGATCCCTCTGTAGA, for which the PBM binding z-score was -0.58.

CAAACTAGGTCACGAAAGGTCAATGTCGAATGAC displayed a PBM binding z-score of 5.05.
